Experimental data published in publication PMC7862700, “An all-to-all approach to the identification of sequence-specific readers for epigenetic DNA modifications on cytosine”.

What was measured:
Test in all cases: DAPPL (digital affinity profiling via proximity ligation, sequencing); 10 mM Tris-HCl pH 7.5, 50 mM NaCl, 1 mM DTT, 4% glycerol, room temperature, 30 min; GST-TFs on glutathione beads, 16-mer random dsDNA library, 0.1% formaldehyde crosslink after washing; high values mean tight binding
Details in all cases: protein: recombinant; tags: N-terminal GST; dsDNA, one strand shown
[1] = target: T1, ELK4 (Homo sapiens, UniProt P28324-2 1-405)
T1 sequence: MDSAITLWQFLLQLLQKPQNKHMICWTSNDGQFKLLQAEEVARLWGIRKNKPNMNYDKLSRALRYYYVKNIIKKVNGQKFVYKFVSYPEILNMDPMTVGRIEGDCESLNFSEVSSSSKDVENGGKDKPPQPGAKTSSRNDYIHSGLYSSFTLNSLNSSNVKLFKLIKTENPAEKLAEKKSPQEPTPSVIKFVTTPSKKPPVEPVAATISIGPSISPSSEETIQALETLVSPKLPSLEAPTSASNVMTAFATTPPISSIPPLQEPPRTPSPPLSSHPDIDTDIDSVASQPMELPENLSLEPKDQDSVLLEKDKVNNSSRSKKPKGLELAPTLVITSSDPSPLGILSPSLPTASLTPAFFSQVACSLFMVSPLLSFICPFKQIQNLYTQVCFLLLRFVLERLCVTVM
Procedure, shortened: (§1)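 Human transcription factors were made in yeast as GST fusions, captured on glutathione beads and barcoded with DNA. With a tag-only sample included, the pool was incubated with 200 nmole of a random double-stranded 16-mer DNA library in Tris/NaCl/DTT/glycerol buffer at room temperature for 30 min, then crosslinked with 0.1% formaldehyde after washing, ligated by proximity, amplified and sequenced. For binding signal, each hexamer's read frequency for a factor is divided by its frequency for the tag-only sample.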

[2] = target: T2, ELK1 (Homo sapiens, UniProt P19419 1-428)
T2 sequence: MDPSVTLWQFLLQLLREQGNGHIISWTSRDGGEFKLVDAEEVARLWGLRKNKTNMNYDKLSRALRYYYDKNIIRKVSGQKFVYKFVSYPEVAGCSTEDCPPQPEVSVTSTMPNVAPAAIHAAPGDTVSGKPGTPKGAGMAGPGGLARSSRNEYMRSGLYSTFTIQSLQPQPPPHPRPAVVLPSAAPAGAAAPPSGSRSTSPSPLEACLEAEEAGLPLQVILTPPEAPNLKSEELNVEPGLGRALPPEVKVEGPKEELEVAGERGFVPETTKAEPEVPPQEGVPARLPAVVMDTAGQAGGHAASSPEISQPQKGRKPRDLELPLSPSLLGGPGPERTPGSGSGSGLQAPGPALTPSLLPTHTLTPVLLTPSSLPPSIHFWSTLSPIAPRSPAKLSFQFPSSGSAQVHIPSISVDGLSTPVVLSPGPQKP
Procedure, shortened: as §1

[3] = target: ELF1 (Homo sapiens, UniProt P32519 1-619)
Chain of ELF1 (P32519 whole entry): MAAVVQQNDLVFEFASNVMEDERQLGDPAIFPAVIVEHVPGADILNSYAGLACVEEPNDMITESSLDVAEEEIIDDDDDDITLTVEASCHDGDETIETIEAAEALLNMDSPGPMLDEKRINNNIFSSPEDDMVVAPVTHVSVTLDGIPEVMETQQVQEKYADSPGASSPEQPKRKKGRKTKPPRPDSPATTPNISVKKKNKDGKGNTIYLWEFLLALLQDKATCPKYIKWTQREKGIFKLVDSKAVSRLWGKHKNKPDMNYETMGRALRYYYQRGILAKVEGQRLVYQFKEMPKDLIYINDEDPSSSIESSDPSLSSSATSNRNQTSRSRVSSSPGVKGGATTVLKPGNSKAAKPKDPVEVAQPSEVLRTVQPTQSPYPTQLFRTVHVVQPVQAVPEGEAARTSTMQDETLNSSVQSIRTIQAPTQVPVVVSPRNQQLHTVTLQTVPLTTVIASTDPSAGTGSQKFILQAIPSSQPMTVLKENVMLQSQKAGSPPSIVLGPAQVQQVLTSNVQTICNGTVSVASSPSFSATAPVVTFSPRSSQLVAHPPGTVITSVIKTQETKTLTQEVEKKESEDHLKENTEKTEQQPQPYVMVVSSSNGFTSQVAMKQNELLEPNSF
Procedure, shortened: as §1

[4] = target: T3, EHF (Homo sapiens, UniProt Q9NZC4 1-300)
T3 sequence: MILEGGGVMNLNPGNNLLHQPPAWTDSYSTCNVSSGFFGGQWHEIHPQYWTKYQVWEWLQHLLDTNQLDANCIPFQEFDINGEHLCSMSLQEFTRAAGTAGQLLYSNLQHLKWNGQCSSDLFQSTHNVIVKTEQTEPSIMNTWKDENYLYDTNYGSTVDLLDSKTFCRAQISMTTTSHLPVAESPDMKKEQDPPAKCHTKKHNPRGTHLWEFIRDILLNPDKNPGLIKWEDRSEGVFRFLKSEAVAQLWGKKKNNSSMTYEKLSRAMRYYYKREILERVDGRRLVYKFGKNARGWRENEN
Procedure, shortened: as §1

[5] = target: SPI1 (Homo sapiens, UniProt P17947 1-270)
Procedure, shortened: as §1

[6] = target: T4, ELK3 (Homo sapiens, UniProt P41970 1-407)
T4 sequence: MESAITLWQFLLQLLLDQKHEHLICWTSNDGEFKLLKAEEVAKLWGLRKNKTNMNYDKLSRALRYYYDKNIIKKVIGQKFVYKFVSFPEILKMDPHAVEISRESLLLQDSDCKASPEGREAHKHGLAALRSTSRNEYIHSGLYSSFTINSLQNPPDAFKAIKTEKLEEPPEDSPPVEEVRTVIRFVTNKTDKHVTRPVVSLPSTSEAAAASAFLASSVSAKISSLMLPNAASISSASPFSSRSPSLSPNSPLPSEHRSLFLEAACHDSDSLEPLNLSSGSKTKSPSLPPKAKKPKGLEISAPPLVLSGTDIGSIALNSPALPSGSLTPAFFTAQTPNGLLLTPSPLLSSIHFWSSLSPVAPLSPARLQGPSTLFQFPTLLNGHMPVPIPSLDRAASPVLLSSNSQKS
Procedure, shortened: as §1

[7] = target: ELF4 (Homo sapiens, UniProt Q99607 1-663)
Chain of ELF4 (Q99607 whole entry): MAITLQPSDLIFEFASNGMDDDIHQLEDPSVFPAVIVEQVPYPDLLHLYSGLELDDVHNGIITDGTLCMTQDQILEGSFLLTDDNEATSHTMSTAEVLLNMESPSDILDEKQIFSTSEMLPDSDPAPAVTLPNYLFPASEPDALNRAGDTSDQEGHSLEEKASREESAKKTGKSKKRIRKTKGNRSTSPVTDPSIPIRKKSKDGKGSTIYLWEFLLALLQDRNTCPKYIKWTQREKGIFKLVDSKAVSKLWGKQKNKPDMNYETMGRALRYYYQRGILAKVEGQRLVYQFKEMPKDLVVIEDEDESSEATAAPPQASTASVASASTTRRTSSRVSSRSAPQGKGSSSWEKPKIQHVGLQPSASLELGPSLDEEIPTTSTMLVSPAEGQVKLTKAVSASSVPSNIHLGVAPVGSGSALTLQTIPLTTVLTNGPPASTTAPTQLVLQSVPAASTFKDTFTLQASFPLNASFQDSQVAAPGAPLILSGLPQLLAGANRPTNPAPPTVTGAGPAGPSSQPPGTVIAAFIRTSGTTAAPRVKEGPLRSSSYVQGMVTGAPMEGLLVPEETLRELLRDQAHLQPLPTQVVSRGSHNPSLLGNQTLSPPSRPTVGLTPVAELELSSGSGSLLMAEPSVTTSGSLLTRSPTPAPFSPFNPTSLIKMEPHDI
Procedure, shortened: as §1

[8] = target: T5, ETV2 (Homo sapiens, UniProt O00321 1-342)
T5 sequence: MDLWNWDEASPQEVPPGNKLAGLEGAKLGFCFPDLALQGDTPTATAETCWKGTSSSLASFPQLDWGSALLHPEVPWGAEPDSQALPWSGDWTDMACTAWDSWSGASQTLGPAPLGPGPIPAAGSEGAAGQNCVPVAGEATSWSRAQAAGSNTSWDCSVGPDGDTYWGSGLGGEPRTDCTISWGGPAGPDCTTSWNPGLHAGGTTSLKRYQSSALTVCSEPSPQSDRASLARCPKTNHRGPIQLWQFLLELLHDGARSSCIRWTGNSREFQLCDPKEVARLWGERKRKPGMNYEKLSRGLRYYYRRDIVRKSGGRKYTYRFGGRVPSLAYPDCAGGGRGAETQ
Procedure, shortened: as §1

[9] = target: T6, ELF3 (Homo sapiens, UniProt P78545 1-371)
T6 sequence: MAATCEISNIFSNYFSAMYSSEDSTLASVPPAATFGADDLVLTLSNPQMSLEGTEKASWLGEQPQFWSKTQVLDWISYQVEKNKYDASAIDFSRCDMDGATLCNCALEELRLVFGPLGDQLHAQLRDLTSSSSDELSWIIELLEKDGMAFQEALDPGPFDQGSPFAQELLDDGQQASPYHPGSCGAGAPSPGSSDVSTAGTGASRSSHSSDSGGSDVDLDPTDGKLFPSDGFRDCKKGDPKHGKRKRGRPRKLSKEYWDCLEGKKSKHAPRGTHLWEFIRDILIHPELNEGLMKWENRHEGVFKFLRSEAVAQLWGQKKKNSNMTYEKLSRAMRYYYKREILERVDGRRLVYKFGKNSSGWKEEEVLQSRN
Procedure, shortened: as §1

[10] = target: CRX (Homo sapiens, UniProt O43186 1-299)
Chain of CRX (O43186 whole entry): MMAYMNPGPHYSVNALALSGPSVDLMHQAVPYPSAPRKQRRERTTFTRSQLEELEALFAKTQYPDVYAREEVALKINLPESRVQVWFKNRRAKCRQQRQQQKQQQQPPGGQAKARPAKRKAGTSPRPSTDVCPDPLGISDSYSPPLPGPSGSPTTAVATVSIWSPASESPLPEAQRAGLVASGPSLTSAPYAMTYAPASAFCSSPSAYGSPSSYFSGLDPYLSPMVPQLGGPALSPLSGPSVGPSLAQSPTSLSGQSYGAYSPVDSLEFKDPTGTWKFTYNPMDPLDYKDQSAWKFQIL
Procedure, shortened: as §1

[11] = target: T7, ERF (Homo sapiens, UniProt P50548 1-548)
T7 sequence: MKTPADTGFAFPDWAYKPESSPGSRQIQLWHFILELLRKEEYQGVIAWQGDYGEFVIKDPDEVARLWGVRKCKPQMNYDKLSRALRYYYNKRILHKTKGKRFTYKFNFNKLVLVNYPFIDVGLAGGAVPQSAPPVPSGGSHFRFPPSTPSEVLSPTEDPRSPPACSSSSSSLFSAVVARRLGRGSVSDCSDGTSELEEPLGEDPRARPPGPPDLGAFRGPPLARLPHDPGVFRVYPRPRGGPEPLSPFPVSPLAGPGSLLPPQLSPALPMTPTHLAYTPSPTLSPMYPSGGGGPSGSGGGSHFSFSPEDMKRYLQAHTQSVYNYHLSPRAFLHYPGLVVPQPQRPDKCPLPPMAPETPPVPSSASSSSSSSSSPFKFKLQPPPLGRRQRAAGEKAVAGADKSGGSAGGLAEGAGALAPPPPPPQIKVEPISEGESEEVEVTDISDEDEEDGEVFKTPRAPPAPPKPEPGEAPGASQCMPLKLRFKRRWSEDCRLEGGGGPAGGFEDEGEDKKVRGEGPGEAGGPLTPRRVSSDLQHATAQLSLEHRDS
Procedure, shortened: as §1

[12] = target: T8, SPDEF (Homo sapiens, UniProt O95238 1-335)
T8 sequence: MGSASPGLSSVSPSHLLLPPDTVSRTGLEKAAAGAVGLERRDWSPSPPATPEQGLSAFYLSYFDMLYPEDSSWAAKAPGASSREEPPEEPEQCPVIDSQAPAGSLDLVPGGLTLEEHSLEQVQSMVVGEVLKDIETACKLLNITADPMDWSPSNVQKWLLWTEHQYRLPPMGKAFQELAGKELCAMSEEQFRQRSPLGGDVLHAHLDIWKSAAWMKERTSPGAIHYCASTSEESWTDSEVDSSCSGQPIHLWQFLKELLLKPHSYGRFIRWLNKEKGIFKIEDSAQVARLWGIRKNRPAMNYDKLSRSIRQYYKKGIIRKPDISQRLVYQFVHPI
Procedure, shortened: as §1

[13] = target: T9, ETV7 (Homo sapiens, UniProt Q9Y603 1-341)
T9 sequence: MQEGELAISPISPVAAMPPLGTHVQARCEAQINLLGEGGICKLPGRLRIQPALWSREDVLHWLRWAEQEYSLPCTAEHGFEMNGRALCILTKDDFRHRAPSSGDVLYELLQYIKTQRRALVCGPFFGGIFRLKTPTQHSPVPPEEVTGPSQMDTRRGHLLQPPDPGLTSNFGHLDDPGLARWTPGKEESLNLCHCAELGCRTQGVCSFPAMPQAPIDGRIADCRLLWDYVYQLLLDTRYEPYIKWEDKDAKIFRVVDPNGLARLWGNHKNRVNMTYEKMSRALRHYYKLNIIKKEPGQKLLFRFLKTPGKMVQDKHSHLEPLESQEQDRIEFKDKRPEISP
Procedure, shortened: as §1

[14] = target: T10, ETV3 (Homo sapiens, UniProt P41162-2 1-143)
T10 sequence: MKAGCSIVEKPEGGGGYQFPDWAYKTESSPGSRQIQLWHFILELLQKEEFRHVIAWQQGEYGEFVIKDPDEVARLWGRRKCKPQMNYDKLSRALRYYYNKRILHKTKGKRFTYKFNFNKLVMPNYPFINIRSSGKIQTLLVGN
Procedure, shortened: as §1

CTGAGG was tested, and the binding signal [1] was 1.02 fold enrichment (6-mer frequency, TF over GST control).

ACAGTT was tested, and the binding signal [1] was 1.02 fold enrichment (6-mer frequency, TF over GST control).

TAACGT was tested, and the binding signal [2] was 1.02 fold enrichment (6-mer frequency, TF over GST control), the binding signal [3] was 1.01 fold enrichment (6-mer frequency, TF over GST control) and the binding signal [4] was 1.02 fold enrichment (6-mer frequency, TF over GST control). The binding signal [5] was 1.03 fold enrichment (6-mer frequency, TF over GST control), the binding signal [6] was 1.08 fold enrichment (6-mer frequency, TF over GST control) and the binding signal [7] was 1.01 fold enrichment (6-mer frequency, TF over GST control). The binding signal [1] was 1.06 fold enrichment (6-mer frequency, TF over GST control), the binding signal [8] was 1.02 fold enrichment (6-mer frequency, TF over GST control) and the binding signal [9] was 1.06 fold enrichment (6-mer frequency, TF over GST control). The binding signal [10] was 1.16 fold enrichment (6-mer frequency, TF over GST control), the binding signal [11] was 1.07 fold enrichment (6-mer frequency, TF over GST control) and the binding signal [12] was 1.05 fold enrichment (6-mer frequency, TF over GST control). For the same sequence, the binding signal [13] was 1.01 fold enrichment (6-mer frequency, TF over GST control) and the binding signal [14] was 1.04 fold enrichment (6-mer frequency, TF over GST control).
